This is an account of results in PubChem BioAssay.

Experiment [1] is described as follows: small molecules captured by biotinylated probe aFSTL3 – biochemical, small-molecule microarray, fluorescence 635/667, stem cell growth factor project, primary screen (AID 1064).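 Further: measures binding of the biotinylated anti-FSTL3 antibody to printed compounds.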 The note with it: higher = more signal.
Experiment [2] can be described thus: binders from COS7 lysate, DM2A8 probe, primary screen, torsin A project, cell lysate, small-molecule microarray, fluorescence 635/667 (AID 1065). Particulars: higher = more signal, COS7 lysate expressing mutant human TOR1A.
The nature of experiment [3]: small molecules captured by biotinylated probe aFGF2 – biochemical, small-molecule microarray, fluorescence 635/667, stem cell growth factor project, primary screen (AID 1067).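 Further: measures binding of biotinylated aFGF2 protein to printed compounds on slides; z-score merges feature fluorescence and signal-to-noise across triplicate slides.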 The note with it: higher = more signal.
A short description of experiment [4]: small molecules captured by biotinylated probe aFGF10 – biochemical, small-molecule microarray, fluorescence 635/667, stem cell growth factor project, primary screen (AID 1071).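 Further: score merges 667 nm spot intensity and signal to noise from triplicate slides.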 Particulars: higher = more signal.
Experiment [5] deals with Neurogenic locus notch homolog protein 2 (Homo sapiens) (UniProt Q04721). Description: small molecules binding Notch2 protein – biochemical, small-molecule microarray, 635 nm fluorescence, stem cell growth factors, primary screen (AID 1073). The note with it: higher = more signal.
Chain of Neurogenic locus notch homolog protein 2 (Homo sapiens) (Q04721 whole entry, looked up, canonical isoform): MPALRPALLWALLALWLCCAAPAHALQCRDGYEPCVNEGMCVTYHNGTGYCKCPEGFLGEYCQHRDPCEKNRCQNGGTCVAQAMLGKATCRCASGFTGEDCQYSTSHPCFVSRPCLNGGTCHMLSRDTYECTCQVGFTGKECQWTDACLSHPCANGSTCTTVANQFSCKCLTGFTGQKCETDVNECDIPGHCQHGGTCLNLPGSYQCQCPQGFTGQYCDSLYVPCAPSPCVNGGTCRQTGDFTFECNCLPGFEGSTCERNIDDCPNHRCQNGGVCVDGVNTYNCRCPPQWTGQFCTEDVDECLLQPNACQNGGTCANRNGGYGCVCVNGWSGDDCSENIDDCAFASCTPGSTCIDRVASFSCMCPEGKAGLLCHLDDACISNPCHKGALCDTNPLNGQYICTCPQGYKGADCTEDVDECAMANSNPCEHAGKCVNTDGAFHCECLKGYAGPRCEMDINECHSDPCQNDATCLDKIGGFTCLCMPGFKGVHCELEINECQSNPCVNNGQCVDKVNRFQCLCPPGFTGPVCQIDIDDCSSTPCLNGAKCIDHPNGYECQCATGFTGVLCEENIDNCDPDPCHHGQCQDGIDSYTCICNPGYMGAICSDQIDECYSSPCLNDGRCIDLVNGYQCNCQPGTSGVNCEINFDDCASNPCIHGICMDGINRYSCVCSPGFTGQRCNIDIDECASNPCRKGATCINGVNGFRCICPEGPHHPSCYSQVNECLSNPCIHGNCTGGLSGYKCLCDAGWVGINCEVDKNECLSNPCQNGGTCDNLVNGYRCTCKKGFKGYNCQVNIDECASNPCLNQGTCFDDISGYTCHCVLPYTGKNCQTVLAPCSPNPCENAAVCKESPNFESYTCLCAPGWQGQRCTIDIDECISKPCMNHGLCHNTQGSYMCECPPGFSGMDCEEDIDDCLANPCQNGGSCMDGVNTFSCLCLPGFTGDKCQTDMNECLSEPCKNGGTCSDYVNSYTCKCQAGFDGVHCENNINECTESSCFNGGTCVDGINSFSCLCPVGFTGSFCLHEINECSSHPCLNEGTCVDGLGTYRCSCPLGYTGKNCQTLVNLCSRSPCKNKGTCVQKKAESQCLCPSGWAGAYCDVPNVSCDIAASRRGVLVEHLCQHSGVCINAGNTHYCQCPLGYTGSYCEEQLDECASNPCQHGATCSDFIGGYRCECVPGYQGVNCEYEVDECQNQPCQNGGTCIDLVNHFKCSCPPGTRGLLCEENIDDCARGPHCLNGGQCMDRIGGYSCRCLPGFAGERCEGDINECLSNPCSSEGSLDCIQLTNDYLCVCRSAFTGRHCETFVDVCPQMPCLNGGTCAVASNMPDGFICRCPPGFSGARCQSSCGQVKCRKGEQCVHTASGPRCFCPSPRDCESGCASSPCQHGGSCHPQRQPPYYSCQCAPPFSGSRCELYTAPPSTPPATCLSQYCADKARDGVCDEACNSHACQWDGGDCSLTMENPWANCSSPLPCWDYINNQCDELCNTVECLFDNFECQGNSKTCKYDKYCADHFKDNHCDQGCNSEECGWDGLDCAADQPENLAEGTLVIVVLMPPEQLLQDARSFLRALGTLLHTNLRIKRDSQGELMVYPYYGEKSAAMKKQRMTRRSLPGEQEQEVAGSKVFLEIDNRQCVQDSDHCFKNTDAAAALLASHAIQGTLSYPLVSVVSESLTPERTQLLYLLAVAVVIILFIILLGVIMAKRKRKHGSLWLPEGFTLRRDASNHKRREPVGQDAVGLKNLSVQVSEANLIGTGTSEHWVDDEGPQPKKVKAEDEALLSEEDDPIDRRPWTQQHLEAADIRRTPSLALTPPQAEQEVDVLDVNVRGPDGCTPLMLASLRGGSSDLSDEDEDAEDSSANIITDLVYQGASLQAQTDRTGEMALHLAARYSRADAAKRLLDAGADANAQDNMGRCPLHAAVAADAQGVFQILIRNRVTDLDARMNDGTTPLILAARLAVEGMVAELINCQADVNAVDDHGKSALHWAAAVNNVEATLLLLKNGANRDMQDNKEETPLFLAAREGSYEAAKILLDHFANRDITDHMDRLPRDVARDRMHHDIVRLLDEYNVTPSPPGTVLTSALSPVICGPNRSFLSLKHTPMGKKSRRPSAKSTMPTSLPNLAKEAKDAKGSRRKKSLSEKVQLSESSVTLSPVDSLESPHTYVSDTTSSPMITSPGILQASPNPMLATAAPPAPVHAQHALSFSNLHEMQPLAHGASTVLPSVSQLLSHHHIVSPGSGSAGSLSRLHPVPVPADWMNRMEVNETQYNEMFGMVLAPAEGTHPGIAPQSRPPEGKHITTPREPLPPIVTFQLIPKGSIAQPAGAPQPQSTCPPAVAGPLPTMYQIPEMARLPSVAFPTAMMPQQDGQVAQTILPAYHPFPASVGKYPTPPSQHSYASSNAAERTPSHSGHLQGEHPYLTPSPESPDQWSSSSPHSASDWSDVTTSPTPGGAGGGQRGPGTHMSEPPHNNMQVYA
The target in experiment [6] is Pro-neuregulin-1, membrane-bound isoform (Homo sapiens) (UniProt Q02297). Description: small molecules binding neuregulin-1 protein – biochemical, small-molecule microarray, fluorescence 635/667, psychiatric disease protein project, primary screen (AID 1075).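 Further: score combines 667 nm spot fluorescence with signal to noise.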 The note with it: NRG1 binding, 635 nm fluorescence, higher = more signal.
Chain of Pro-neuregulin-1, membrane-bound isoform (Homo sapiens) (Q02297 whole entry, looked up, the tested form may be a part, canonical isoform): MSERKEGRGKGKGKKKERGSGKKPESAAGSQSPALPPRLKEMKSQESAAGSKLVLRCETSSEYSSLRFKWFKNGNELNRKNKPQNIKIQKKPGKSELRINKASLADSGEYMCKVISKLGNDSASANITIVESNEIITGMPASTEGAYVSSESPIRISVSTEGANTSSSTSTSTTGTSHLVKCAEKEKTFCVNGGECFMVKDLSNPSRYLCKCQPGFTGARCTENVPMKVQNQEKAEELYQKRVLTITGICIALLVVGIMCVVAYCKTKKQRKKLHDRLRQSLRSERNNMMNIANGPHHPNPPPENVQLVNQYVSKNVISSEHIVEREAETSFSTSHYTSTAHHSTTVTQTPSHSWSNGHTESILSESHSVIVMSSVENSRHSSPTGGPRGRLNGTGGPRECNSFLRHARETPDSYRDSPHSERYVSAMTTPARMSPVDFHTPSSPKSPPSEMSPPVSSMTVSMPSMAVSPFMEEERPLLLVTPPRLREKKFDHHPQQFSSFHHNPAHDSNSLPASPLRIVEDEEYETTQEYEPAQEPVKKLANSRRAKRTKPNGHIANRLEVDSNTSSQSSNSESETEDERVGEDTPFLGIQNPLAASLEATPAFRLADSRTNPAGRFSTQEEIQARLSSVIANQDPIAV
Experiment [7] deals with Neuregulin-1 EGF-like domain. Description: small molecules binding NRG1 EGF domain – biochemical, small-molecule microarray, 635 nm fluorescence, primary screen (AID 1081).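 Further: binding of the protein to compounds printed on small-molecule microarray slides.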 The note with it: higher = more signal.
Experiment [8] is described as follows: FRG1 expression reporter modulators in myotubes – cell-based, C2C12 myotubes, firefly/Renilla luciferase, luminescence, FRG1 inhibition for FSHD, primary screen (AID 1084). The note with it: FRG1 promoter luciferase, higher = more signal, called active from +8 up or from −8 down.
Experiment [9] is described as follows: small molecules captured by biotinylated probe aFST – biochemical, small-molecule microarray, fluorescence 635/667, stem cell growth factor project, primary screen (AID 1086).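 Further: score merges 667 nm fluorescence with signal-to-noise of each printed compound spot.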 Particulars: higher = more signal.
The nature of experiment [10]: binders of probe aHhip on microarray, primary screen, stem cell growth factor project, biochemical, small-molecule microarray, fluorescence 635/667 (AID 1087).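 Further: score merges spot fluorescence at 667nm with spot signal to noise ratio.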 The note with it: higher = more signal.
Experiment [11] has as its system PRMT1 (protein arginine N-methyltransferase 1). Description: small molecules binding arginine methyltransferase PRMT1 – biochemical, small-molecule microarray, 635 nm fluorescence, primary screen (AID 1088).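 Further: binding of Prmt1 protein to compounds spotted on small-molecule microarray slides.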 Particulars: higher = more signal.
Experiment [12] can be described thus: growth effects on S. cerevisiae YJM789 – YJM789 clinical isolate, OD600, 24 h, basal, primary screen (AID 1089).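 Further: growth of clinical yeast isolate S. cerevisiae YJM 789 seeded 1000 cells per well; test concentration not given here.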 The note with it: higher = more signal, called active from +8 up or from −8 down.
Experiment [13] in a line: S. pombe growth modifiers, basal conditions – strain 972, OD600, 24 h, no modulator, primary screen (AID 1090).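 Further: basal condition with compound alone and no growth modifier present; test concentration not given here.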 The note with it: S. pombe 972 growth, higher = more signal, called active from +8 up or from −8 down.
A short description of experiment [14]: budding yeast growth modifiers under rapamycin – strain BY4716, OD600, 96 h, primary screen (AID 1091). Further: test concentration not given here. The note with it: S. cerevisiae BY4716 + rapamycin, higher = more signal, called active from +8 up or from −8 down.
Experiment [15] addresses Torsin-1A-interacting protein 2 (Homo sapiens) (UniProt Q8NFQ8). Description: small molecules binding lysate-expressed LULL1 – cell lysate, human LULL1 lysate, 635/667 nm fluorescence, primary screen (AID 1092).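 Further: probe is lysate of COS7 cells overexpressing human LULL1; score merges per-feature 667 nm fluorescence with signal-to-noise.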 Particulars: small-molecule microarray, hLULL1 lysate binding, 635 nm fluorescence; higher = more signal.
Experiment [16] in a line: optical density change of DRC41 E. coli – strain DRC41, OD650, 24 h, E. coli filamentation project, primary screen (AID 1093).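 Further: MC1000 strain lacking acrAB efflux and sulA so SOS filamentation is blocked; test concentration not given here.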 The note with it: E. coli DRC41 growth, higher = more signal, called active from +8 up or from −8 down.
A short description of experiment [17]: probe aLefty2 binding to arrayed compounds – biochemical, biotinylated probe, 635/667 nm fluorescence, primary screen (AID 1094).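 Further: score merges spot fluorescence near 667 nm with spot signal-to-noise ratio.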 Particulars: small-molecule microarray, higher = more signal.
Experiment [18] concerns Noggin (protein binding on small-molecule microarray). Description: small molecules binding Noggin protein – biochemical, 635/667 nm fluorescence, primary screen (AID 1095).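 Further: score merges 667 nm feature fluorescence with signal to noise over triplicate slides.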 Particulars: 635 nm fluorescence, higher = more signal.
In experiment [19] the target is Neurogenic locus notch homolog protein 3 (Homo sapiens) (UniProt Q9UM47). Description: small molecules binding NOTCH3 protein – biochemical, 635/667 nm fluorescence, primary screen (AID 1096). Particulars: small-molecule microarray, 635 nm fluorescence, higher = more signal.
The nature of experiment [20]: probe aEGFR binding to arrayed compounds – biochemical, biotinylated probe, 635/667 nm fluorescence, primary screen (AID 1097).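 Further: probe is a biotinylated anti-EGFR antibody binding compounds printed on slides; score combines fluorescence near 667 nm and signal to noise of each spot.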 The note with it: small-molecule microarray, higher = more signal.

The source made the active and inactive calls.

Chain of Torsin-1A-interacting protein 2 (Homo sapiens) (Q8NFQ8 whole entry, looked up): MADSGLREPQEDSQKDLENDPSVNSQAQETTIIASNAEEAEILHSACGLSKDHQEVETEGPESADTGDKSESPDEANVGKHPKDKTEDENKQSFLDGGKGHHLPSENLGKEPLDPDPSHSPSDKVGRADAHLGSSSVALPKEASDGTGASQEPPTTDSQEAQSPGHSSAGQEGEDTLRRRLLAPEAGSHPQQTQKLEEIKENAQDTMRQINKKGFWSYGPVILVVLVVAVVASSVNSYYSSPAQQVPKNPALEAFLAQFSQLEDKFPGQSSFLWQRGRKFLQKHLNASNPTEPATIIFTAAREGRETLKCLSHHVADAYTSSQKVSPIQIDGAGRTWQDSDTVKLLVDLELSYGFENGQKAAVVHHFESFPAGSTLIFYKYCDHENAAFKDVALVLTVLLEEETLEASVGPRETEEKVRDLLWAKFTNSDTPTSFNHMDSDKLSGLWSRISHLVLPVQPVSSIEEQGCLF

In the case of `CC(C)c1ccc(NN2C(C(O)C(c3ccccc3)c3ccccc3)C=CC3C(=O)N(c4ccccc4)C(=O)C32)cc1` (stereo not given), the composite z-score in experiment [1] is -0.304; in experiment [2], -0.612; in experiment [3], 0.116; in [4] it was 0.903; in experiment [5], 1.53; in experiment [6], 1.63. Moreover, the composite z-score in [7] worked out at 1.26; in experiment [9], 1.25; in [10], 0.452; in [11] it was 1.56; in [15], 2.63; in experiment [17], 0.0399. The results for the composite z-score in experiment [18], in experiment [19] and in experiment [20] were 0.63, 1.06 and 0.104, respectively. Besides, the z-score in experiment [8] is 0.358 (inactive); in [12], 0.709 (inactive); in [13], -0.223 (inactive); in experiment [14], 1.04 (inactive); in experiment [16], -2.08 (inactive).

Consider `COC(=O)[C@@]1(Cc2ccccc2)[C@H]2c3cc(C(=O)N4CCCC4)n(Cc4cccc5ccccc45)c3C[C@H]2CN1C(=O)c1ccccc1`, for which the composite z-score was found to be 1.79 in experiment [1]; 0.0848 in experiment [2]; 0.705 in experiment [3]; 0.913 in experiment [4]; 1.63 in experiment [5]; 1.49 in [6]. Besides, the composite z-score was 1.21 in [7]; 2.03 in [9]; 0.869 in [10]; -1.59 in experiment [11]; 2.54 in experiment [15]; 1.29 in experiment [17]. For the same compound, the values for the composite z-score in [18], in experiment [19] and in [20] were -0.685, 0.943 and 0.891, respectively. The z-score in experiment [8] is -0.165 (inactive); in [12], 0.506 (inactive); in experiment [13] it was 1.56 (inactive); in [14], 1.43 (inactive); in [16] it was -0.395 (inactive).

On to `NCCCCCNC(=O)[C@@H]1C[C@@H]2C(=O)NCC(=O)N2[C@@H]1c1ccc(O)cc1`, for which the composite z-score in [1] is -0.293; in experiment [2] it was 0.304; in experiment [3] it was -0.129; in experiment [4], 0.975; in experiment [5], -0.195; in [6], 0.817. Moreover, the composite z-score in experiment [7] is 1.25; in [9] it was -0.107; in experiment [10] it was -0.0994; in experiment [11] it was 1.53; in experiment [15], 2.51; in experiment [17], -0.145. Besides, the composite z-score in experiment [18] is 1.37; in [19], 0.892; in experiment [20] it was -0.192. The z-score in experiment [8] was 0.117 (inactive); in experiment [12] it was -0.491 (inactive); in experiment [13], -0.723 (inactive); in experiment [14], 0.124 (inactive); in experiment [16], -0.031 (inactive).

For `CC1CC/C=C\[C@H]2OC34C=CCN(c5ccc(Cl)cc5)C(=O)[C@H]3N(CCO)C(=O)[C@]4(C)C2C(=O)O1` (stereo not given in full), the composite z-score in experiment [1] was 0.359; in [2], 0.0741; in experiment [3], -0.12; in experiment [4] it was -0.472; in experiment [5], -0.749; in experiment [6], 0.93. Further, the composite z-score is 0.842 in [7]; -0.448 in experiment [9]; -0.106 in experiment [10]; 0.517 in [11]; 0.139 in [15]; -0.0619 in experiment [17]. The composite z-score in [18] is -0.504; in experiment [19], 0.105; in experiment [20] it was -0.166. Further, the z-score in [8] was -0.39 (inactive); in [12] it was -1.51 (inactive); in [13] it was -1.4 (inactive); in [14] it was -0.528 (inactive); in experiment [16], 0.613 (inactive).

As for `COCCOC(=O)N1C(=O)[C@@]2(c3cc(C#CC4=CCCCC4)ccc31)[C@H](C(=O)N1CCc3cc(OC)c(OC)cc3C1)[C@H]1C(=O)O[C@H](c3ccccc3)[C@H](c3ccccc3)N1[C@@H]2c1ccc(OCCO)cc1`, the composite z-score is -0.137 in experiment [1]; 0.492 in experiment [2]; -0.0094 in [3]; 0.599 in experiment [4]; 1.1 in experiment [5]; 0.101 in experiment [6]. The composite z-score in experiment [7] is 1.21; in experiment [9], 0.533; in experiment [10], -0.0121; in experiment [11] it was 1.55; in [15], 2.49; in experiment [17], -0.119. Besides, the composite z-score was 0.916 in experiment [18], 1.09 in experiment [19] and -0.0357 in experiment [20]. The z-score in [8] was 0.235 (inactive); in experiment [12], 1.34 (inactive); in experiment [13] it was 0.713 (inactive); in experiment [14], 3.16 (inactive); in experiment [16] it was -0.217 (inactive).
